Key:
Assay in all cases: DAPPL (digital affinity profiling via proximity ligation, sequencing); 10 mM Tris-HCl pH 7.5, 50 mM NaCl, 1 mM DTT, 4% glycerol, room temperature, 30 min; GST-TFs on glutathione beads, 16-mer random dsDNA library, 0.1% formaldehyde crosslink after washing; high values mean tight binding
[1] = molecular target: T1, FEV (Homo sapiens, UniProt Q99581 1-238); conditions: protein: recombinant; tags: N-terminal GST; dsDNA, one strand shown
T1 sequence: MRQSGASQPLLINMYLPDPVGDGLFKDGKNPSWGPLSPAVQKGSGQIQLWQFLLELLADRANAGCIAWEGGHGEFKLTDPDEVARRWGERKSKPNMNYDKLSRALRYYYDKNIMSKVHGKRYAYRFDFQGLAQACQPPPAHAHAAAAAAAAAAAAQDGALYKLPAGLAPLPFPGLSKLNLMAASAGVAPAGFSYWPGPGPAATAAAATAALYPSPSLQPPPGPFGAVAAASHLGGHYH
Method in brief: (§1)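 Binding signal is each hexamer's read frequency for a factor divided by its frequency in the tag-only sample. The factors were GST-fused human transcription factors from yeast, captured on glutathione beads, DNA-barcoded and pooled with that sample. Pools were incubated with 200 nmole of a random double-stranded 16-mer DNA library in Tris/NaCl/DTT/glycerol buffer at room temperature for 30 min, then washed, crosslinked with 0.1% formaldehyde, proximity-ligated with BsaI/T4 ligase (1 h, 37 °C), PCR-amplified and sequenced on an Illumina NextSeq500.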

[2] = molecular target: ETV5 (Homo sapiens, UniProt P41161 1-510); conditions: protein: recombinant; tags: N-terminal GST; dsDNA, one strand shown
Sequence of ETV5 (P41161 whole entry): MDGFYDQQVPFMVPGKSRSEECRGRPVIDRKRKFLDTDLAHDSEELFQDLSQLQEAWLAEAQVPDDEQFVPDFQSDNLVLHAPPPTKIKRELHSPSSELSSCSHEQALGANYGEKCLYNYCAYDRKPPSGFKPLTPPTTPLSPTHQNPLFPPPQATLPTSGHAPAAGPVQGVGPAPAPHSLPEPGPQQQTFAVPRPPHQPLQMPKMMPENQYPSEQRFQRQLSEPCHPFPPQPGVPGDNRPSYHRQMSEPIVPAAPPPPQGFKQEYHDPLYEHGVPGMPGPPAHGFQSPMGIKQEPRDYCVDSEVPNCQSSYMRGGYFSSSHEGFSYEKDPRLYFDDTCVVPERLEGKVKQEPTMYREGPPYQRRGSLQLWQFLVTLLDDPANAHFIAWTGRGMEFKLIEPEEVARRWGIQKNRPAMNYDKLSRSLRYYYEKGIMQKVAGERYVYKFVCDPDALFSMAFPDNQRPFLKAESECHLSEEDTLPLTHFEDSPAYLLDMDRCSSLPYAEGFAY
Method in brief: as §1

[3] = molecular target: HSF1 (Homo sapiens, UniProt Q00613 1-529); conditions: protein: recombinant; tags: N-terminal GST; chain copies: 3; dsDNA, one strand shown
Sequence of HSF1 (Q00613 whole entry): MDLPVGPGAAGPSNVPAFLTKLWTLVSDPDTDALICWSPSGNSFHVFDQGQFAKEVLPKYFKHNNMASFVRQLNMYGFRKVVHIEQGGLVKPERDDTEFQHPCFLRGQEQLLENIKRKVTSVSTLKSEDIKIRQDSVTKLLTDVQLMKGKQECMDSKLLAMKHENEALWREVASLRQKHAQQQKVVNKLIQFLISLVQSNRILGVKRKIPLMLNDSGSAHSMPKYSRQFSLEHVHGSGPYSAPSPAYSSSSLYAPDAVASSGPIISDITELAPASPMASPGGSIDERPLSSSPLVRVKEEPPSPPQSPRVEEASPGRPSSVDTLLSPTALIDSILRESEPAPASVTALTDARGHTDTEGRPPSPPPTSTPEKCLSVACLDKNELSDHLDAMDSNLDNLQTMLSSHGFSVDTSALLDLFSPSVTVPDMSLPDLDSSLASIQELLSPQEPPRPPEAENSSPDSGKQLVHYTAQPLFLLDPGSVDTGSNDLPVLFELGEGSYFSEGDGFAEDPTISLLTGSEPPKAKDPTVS
Method in brief: as §1

[4] = molecular target: T2, SPIC (Homo sapiens, UniProt Q8N5J4 1-248); conditions: protein: recombinant; tags: N-terminal GST; dsDNA, one strand shown
T2 sequence: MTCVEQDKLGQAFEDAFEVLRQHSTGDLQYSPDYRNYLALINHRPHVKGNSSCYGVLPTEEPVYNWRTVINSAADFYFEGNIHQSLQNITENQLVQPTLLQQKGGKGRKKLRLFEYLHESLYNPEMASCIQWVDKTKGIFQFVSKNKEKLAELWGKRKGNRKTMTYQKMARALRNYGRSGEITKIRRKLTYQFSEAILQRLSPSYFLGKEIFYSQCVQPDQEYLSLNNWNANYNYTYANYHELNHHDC
Method in brief: as §1

[5] = molecular target: ELF4 (Homo sapiens, UniProt Q99607 1-663); conditions: protein: recombinant; tags: N-terminal GST; dsDNA, one strand shown
Sequence of ELF4 (Q99607 whole entry): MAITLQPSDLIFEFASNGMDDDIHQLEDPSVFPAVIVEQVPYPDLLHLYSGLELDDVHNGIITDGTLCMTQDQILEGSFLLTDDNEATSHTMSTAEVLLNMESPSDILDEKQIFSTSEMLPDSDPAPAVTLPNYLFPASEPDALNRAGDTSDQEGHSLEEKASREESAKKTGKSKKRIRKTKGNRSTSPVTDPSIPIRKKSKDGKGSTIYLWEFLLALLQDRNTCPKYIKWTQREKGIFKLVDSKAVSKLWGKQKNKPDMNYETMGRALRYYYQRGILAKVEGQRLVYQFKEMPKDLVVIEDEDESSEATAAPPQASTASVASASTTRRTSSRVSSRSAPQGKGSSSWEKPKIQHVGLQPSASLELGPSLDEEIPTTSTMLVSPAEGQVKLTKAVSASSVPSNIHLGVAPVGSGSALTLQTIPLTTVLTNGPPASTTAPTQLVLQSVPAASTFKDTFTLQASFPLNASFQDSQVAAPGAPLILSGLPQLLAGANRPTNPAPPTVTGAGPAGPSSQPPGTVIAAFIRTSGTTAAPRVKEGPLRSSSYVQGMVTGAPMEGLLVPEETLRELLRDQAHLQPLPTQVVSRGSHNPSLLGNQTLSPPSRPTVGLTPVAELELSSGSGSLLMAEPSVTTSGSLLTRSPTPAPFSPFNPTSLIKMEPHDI
Method in brief: as §1

[6] = molecular target: T3, ELK4 (Homo sapiens, UniProt P28324-2 1-405); conditions: protein: recombinant; tags: N-terminal GST; dsDNA, one strand shown
T3 sequence: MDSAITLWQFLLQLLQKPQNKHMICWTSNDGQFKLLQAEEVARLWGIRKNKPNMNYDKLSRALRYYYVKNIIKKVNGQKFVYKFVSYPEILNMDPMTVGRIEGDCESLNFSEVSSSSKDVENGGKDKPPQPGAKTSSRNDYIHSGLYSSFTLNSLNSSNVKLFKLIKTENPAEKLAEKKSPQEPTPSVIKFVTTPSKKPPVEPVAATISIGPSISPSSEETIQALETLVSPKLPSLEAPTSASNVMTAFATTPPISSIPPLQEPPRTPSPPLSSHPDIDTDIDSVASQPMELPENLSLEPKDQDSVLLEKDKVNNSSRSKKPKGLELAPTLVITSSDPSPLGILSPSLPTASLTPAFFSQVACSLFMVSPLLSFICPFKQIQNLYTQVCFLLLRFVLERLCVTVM
Method in brief: as §1

[7] = molecular target: T4, ETV2 (Homo sapiens, UniProt O00321 1-342); conditions: protein: recombinant; tags: N-terminal GST; dsDNA, one strand shown
T4 sequence: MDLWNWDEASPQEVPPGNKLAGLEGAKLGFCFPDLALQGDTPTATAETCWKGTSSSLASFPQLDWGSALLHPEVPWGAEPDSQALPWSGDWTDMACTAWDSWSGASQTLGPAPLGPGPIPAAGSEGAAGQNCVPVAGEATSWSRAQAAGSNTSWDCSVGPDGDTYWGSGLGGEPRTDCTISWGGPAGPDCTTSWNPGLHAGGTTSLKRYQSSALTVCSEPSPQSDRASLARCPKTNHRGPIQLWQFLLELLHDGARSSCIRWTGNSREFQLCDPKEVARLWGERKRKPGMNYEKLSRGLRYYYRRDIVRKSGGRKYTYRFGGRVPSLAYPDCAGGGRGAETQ
Method in brief: as §1

[8] = molecular target: T5, ELF3 (Homo sapiens, UniProt P78545 1-371); conditions: protein: recombinant; tags: N-terminal GST; dsDNA, one strand shown
T5 sequence: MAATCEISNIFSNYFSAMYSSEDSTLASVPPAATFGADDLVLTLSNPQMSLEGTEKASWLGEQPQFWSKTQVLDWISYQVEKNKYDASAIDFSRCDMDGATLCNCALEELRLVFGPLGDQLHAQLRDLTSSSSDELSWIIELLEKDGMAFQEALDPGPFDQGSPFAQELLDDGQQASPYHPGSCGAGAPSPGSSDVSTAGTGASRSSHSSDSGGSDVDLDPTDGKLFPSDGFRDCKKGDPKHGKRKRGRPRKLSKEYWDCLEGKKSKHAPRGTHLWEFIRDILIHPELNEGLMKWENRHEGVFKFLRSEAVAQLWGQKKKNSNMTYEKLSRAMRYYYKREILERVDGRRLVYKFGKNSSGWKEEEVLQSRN
Method in brief: as §1

[9] = molecular target: CRX (Homo sapiens, UniProt O43186 1-299); conditions: protein: recombinant; tags: N-terminal GST; dsDNA, one strand shown
Sequence of CRX (O43186 whole entry): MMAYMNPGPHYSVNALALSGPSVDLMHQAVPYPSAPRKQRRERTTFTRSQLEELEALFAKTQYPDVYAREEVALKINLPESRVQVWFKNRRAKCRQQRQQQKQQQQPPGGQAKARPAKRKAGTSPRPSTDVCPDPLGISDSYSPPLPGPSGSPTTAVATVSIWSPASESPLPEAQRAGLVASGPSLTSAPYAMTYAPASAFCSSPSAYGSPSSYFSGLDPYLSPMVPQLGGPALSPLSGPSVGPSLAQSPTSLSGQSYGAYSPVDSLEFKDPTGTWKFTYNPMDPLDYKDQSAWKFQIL
Method in brief: as §1

**Q.** How did the binding signal [1] turn out when TTGAGC was run?
**A.** The binding signal was 1 fold enrichment (6-mer frequency, TF over GST control).

**Q.** What about the binding signal [2] of the same sequence?
**A.** Its binding signal is 1.03 fold enrichment (6-mer frequency, TF over GST control).

**Q.** What about the binding signal [3] of the same sequence?
**A.** Its binding signal is 1.03 fold enrichment (6-mer frequency, TF over GST control).

**Q.** And the binding signal [4]?
**A.** The binding signal was 1.18 fold enrichment (6-mer frequency, TF over GST control).

**Q.** What about the binding signal [5] of the same sequence?
**A.** Its binding signal is 1.06 fold enrichment (6-mer frequency, TF over GST control).

**Q.** What about the binding signal [6] of the same sequence?
**A.** Its binding signal is 1.04 fold enrichment (6-mer frequency, TF over GST control).

**Q.** And the binding signal [7]?
**A.** The binding signal was 1.07 fold enrichment (6-mer frequency, TF over GST control).

**Q.** And the binding signal [8]?
**A.** Its binding signal is 1.13 fold enrichment (6-mer frequency, TF over GST control).

**Q.** What about the binding signal [9] of the same sequence?
**A.** The binding signal was 1.28 fold enrichment (6-mer frequency, TF over GST control).
